Our source for the Percent Effect values is ChEMBL document CHEMBL3988442, “University of Dundee, Small-Polar-MMV Screening Library” (2021).

Common to all, as to parameters: scale not given: direction of the effect not stated beside the values
For assay [1], the target named is Protein translocase subunit SecA (Escherichia coli (strain K12)) (UniProt P10408). Description: Assay to Identify E. coli SecA ATPase Inhibitors. The format is functional. To be noted: 30 µM.
In assay [2] the target is T1, Ubiquitin-activating enzyme e1, putative (Leishmania donovani (strain BPK282A1)) (UniProt E9BSI1).
T1 sequence (whole entry): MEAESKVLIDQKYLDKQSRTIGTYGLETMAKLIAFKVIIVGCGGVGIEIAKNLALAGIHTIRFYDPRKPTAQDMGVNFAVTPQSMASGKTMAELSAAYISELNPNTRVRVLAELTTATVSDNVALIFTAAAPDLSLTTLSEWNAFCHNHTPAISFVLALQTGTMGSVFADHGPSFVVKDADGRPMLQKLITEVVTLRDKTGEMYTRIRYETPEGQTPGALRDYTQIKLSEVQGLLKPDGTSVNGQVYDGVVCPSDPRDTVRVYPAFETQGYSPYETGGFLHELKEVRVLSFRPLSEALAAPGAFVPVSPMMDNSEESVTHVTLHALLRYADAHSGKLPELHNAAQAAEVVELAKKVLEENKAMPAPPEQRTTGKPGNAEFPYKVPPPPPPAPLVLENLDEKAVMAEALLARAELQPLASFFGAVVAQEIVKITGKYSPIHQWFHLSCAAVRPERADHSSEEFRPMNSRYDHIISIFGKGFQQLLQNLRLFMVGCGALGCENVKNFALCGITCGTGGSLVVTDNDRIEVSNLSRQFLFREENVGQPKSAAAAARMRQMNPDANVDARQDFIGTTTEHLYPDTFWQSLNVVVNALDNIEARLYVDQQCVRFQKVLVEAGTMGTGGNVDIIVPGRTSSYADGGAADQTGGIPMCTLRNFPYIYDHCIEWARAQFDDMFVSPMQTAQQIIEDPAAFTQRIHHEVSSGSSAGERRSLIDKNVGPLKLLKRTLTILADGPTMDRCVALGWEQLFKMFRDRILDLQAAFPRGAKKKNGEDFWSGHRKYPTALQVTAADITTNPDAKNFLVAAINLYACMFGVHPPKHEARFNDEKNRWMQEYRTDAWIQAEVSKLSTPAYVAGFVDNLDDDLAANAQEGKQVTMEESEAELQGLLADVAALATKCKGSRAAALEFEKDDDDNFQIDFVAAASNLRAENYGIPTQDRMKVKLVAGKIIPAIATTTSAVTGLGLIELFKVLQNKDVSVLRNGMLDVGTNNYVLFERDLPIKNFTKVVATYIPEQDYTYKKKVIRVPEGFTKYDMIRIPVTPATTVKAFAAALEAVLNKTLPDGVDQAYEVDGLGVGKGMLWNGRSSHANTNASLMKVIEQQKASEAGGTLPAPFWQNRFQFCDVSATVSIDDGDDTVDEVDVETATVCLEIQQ
The assay is described as follows: Leishmania donovani Ubiquitin Activating Enzyme (LdE1). The assay is classed as functional. As to conditions: 30 µM.

Assay [3] has as its target AMP-activated protein kinase, AMPK (Homo sapiens) (UniProt P54646+O43741+P54619+Q9UGJ0+Q9Y478+Q13131+Q9UGI9). The assay is described as follows: AMP-dependent Kinase enzyme assay. An in vitro enzyme assay that detects ADP turnover that is directly proportional to AMPK activity. This uses naive AMPK that is activated during the assay with MK-8722. The format is functional. To be noted: 30 µM.

In assay [4] the target is Sialic acid-binding Ig-like lectin 9 (Homo sapiens) (UniProt Q9Y336). Description: Hs-Siglec9 ALPHAscreen SOP 20170721. As to conditions: 10 µM.
Chain of Sialic acid-binding Ig-like lectin 9 (Homo sapiens) (Q9Y336 whole entry): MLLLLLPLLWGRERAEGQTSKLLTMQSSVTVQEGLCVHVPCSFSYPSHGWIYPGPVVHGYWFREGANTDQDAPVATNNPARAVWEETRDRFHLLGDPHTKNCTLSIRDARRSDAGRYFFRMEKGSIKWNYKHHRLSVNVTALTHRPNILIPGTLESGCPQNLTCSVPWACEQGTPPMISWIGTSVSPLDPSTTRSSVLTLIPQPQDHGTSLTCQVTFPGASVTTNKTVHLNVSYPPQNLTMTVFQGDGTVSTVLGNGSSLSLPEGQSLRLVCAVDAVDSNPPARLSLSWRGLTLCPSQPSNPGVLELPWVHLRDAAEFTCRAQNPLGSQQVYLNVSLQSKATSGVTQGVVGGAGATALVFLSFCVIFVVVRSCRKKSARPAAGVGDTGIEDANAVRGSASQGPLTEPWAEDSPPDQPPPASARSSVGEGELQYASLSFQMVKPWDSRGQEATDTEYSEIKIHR
Another assay deals with Trypanosoma cruzi. The assay is described as follows: Trypanosoma cruzi phosphomannomutase and mannose-1-phosphate guanylyltransferase assay. The format is functional. As to conditions: 10 µM.
Assay [5] deals with T2, Arginase-2, mitochondrial (Homo sapiens) (UniProt P78540).
T2 sequence (whole entry): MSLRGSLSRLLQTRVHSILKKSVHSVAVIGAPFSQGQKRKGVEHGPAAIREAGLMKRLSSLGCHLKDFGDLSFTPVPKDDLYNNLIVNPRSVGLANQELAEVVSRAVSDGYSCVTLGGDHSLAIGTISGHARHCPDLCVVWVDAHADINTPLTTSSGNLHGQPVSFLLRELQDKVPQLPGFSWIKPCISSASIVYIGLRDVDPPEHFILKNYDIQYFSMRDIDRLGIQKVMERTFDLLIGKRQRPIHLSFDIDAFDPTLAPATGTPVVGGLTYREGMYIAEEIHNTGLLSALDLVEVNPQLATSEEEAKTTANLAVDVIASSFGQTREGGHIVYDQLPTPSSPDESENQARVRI
Description: in vitro enzyme assay to detect the production of urea directly proportional to the activity of Arginase II. Note: in the data most compounds retested in dose-response had high values. The format is functional. As to conditions: 33.3 µM.

Assay [6] deals with T3, Proteasome subunit beta (Trypanosoma cruzi) (UniProt O96673).
T3 sequence (whole entry): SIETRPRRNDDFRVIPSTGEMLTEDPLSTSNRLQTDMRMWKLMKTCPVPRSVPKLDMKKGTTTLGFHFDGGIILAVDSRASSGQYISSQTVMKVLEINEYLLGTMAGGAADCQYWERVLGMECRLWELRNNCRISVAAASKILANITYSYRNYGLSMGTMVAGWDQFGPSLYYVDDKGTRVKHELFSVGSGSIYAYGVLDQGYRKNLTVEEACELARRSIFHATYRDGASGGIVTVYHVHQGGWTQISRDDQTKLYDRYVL
Description: Trypanosoma cruzi proteasome chymotrypsin-like activity (TcProtChymo) assay. Note: in the data most compounds retested in dose-response had high values. As to conditions: 9.37 µM. The format is functional.

Another assay is filed under the species Homo sapiens. The assay is described as follows: To identify inhibition of the IFN signalling (Jak-Stat) pathway via expression of an eGFP reporter gene under the control of an IFN-stimulated response element (ISRE) containing MxA promoter. The assay is classed as functional. As to conditions: 30 µM.
In assay [7] the target is T4, Tyrosyl-tRNA synthetase, putative (Trypanosoma cruzi (strain CL Brener)) (UniProt Q4DSP6).
T4 sequence (whole entry): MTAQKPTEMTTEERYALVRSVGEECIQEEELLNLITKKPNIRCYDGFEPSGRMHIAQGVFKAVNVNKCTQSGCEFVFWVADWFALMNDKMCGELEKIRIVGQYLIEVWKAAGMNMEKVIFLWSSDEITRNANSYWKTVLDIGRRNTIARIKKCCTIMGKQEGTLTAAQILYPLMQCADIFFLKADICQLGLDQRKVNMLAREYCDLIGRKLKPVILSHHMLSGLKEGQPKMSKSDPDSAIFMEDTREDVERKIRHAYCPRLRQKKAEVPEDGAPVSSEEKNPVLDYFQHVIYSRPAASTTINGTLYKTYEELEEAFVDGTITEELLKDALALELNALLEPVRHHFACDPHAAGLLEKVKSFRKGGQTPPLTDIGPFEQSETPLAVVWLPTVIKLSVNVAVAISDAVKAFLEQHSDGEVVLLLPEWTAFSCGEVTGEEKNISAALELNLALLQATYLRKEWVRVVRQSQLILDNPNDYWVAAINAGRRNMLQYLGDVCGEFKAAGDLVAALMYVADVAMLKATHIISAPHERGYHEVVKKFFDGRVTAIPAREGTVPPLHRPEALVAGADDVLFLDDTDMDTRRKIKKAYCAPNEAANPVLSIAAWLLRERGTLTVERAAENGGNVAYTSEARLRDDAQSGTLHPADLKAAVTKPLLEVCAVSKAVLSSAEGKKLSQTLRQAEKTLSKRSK
The assay is described as follows: Trypanosoma cruzi tyrosyl tRNA synthetase (TcYRS) _High Tyrosine SOP. Note: in the data most compounds retested in dose-response had high values. The assay is classed as functional. To be noted: 30 µM.

For assay [8], the target named is T4, Tyrosyl-tRNA synthetase, putative (Trypanosoma cruzi (strain CL Brener)). The assay is described as follows: Trypanosoma cruzi tyrosyl tRNA synthetase (TcYRS) SOP. The format is functional. As to conditions: 30 µM.
Assay [9] has as its target Chromo domain-containing protein 1 (Saccharomyces cerevisiae (strain ATCC 204508 / S288c) (Baker's yeast)) (UniProt P32657). Description: ScCHD-1 Enzyme Inhibition Assay. Note: in the data most compounds retested in dose-response had high values. The format is functional. As to conditions: 30 µM.

For some of these results: Results with a measured potency or affinity are listed apart.

Chain of Protein translocase subunit SecA (Escherichia coli (strain K12)) (P10408 whole entry): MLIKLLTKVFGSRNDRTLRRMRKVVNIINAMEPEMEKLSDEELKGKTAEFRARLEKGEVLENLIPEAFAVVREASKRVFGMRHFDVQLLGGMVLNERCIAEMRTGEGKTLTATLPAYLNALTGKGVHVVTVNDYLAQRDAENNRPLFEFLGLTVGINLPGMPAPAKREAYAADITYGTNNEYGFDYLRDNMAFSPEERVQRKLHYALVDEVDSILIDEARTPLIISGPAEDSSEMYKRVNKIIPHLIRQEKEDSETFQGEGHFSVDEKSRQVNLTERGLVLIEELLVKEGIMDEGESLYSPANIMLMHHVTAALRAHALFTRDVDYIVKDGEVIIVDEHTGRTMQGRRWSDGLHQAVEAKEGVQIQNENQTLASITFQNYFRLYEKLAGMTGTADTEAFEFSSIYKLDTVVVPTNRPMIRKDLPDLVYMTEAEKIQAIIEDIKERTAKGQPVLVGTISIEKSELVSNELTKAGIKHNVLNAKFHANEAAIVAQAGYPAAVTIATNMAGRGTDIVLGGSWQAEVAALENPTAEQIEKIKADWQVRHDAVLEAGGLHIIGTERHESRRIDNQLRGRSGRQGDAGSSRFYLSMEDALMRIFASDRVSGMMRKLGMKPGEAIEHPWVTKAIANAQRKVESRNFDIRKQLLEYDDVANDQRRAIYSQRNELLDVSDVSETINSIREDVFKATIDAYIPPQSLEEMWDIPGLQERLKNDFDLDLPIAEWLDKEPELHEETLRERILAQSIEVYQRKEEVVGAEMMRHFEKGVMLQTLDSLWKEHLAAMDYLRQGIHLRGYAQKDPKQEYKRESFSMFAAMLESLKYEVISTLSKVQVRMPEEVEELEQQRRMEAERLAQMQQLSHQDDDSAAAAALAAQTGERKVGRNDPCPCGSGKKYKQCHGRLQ
Chain of Chromo domain-containing protein 1 (Saccharomyces cerevisiae (strain ATCC 204508 / S288c) (Baker's yeast)) (P32657 whole entry, the tested form may be a part): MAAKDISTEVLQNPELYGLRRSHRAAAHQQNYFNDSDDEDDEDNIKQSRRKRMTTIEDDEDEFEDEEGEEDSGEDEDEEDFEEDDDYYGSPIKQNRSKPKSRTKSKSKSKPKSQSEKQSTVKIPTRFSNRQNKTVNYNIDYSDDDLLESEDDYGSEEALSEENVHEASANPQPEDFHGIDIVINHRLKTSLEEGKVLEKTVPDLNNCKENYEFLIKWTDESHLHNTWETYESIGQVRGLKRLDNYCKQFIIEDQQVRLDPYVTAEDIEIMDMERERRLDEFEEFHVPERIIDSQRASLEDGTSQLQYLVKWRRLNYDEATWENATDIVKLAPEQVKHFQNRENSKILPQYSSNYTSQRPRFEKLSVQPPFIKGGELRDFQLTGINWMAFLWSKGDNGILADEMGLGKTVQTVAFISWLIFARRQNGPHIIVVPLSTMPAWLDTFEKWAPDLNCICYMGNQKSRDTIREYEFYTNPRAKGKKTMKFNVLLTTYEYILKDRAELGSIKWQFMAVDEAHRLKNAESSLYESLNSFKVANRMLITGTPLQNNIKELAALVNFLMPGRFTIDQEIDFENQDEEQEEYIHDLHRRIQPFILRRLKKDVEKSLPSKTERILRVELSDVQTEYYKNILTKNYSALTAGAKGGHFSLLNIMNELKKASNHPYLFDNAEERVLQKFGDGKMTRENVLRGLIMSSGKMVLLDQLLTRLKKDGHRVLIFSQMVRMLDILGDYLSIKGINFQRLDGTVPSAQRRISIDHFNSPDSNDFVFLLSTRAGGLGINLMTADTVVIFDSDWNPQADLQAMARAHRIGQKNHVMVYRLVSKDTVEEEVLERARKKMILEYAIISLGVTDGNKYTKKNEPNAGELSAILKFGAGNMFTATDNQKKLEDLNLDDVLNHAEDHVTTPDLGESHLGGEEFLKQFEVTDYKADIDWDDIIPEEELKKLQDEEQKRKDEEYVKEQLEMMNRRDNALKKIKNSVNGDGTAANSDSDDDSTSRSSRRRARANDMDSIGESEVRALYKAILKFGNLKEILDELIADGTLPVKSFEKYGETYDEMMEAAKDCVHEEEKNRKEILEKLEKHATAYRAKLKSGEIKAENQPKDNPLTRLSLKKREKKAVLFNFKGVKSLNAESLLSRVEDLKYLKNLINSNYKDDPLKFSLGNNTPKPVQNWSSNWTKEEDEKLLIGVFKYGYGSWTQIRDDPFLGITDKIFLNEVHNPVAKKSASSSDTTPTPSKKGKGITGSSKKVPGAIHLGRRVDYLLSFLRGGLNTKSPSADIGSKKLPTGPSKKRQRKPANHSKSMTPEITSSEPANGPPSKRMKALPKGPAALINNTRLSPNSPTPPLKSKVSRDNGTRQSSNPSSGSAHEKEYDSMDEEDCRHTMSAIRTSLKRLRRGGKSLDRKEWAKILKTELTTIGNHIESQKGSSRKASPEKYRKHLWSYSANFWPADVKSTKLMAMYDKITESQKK

Take `CCc1ccc(CN2CCC3(CC2)CC(N2CCN(C)CC2)CO3)cc1` (stereo unspecified): the Percent Effect in assay [1] is -9.52%; in assay [2], 0%; in [3] it was 7.52%; in assay [4], 5.26%; with Trypanosoma cruzi, -0.293%; in assay [5], -2.23%. The Percent Effect was 11.6% in assay [6]; -0.446% in the assay filed under Homo sapiens; 4.32% in [7]; 5.13% in assay [8]; 14% in assay [9].
Regarding `O=C1CCCCN1c1cccc(CNC2CCCC2)c1`, the Percent Effect in [1] was -1.28%; in assay [2] it was 0%; in [3], 5.47%; in [4], 3.26%; with Trypanosoma cruzi, 2.06%; in assay [5], 2.74%. Also, the Percent Effect in assay [6] is 8.49%; in the assay listed under Homo sapiens, -9.59%; in assay [7], 2.86%; in [8], 7.06%; in [9], -7.72%.
Consider `Cc1ccccc1CNC(=O)CN1CCN(Cc2nccn2C)CC1`, for which the Percent Effect in assay [1] is -1.84%; in [2], 21.6%; in assay [3] it was -6.67%; in assay [4], 6.22%; in the assay with Trypanosoma cruzi, 2.74%; in [5] it was -10.8%. Further, the Percent Effect in [6] was 18.4%; in the assay listed under Homo sapiens, 2.02%; in assay [7] it was 8.37%; in assay [8], 25.9%; in assay [9] it was -9.21%.
Turning to `CC(=O)N1CC[C@@H]2CN(C(=O)c3ccco3)CCO[C@@H]2C1`, the Percent Effect in assay [1] was 0.266%; in [2], 13.3%; in assay [3] it was 8.75%; in [4], 0.752%; with Trypanosoma cruzi it was -4.33%; in assay [5] it was 6.29%. Moreover, the Percent Effect was 12.8% in [6]; -9.46% in the assay listed under Homo sapiens; 3.19% in [7]; 3.85% in [8]; -2.25% in [9].
For `CC(CN1CCOCC1)NCC1CCN(c2cnn(C)c(=O)c2)CC1` (stereo unspecified), the Percent Effect is -4.77% in assay [1]; -1.39% in assay [2]; -4.64% in [3]; 1.85% in [4]; -1.85% with Trypanosoma cruzi; -0.883% in assay [5]. The Percent Effect was 4.21% in [6]; -10.4% in the assay filed under Homo sapiens; 0% in assay [7]; -10.3% in [8]; 1.95% in assay [9].
For `COc1ccc(OCc2sc(C3(O)CCCNCC3)nc2C)cc1` (stereo unspecified), the Percent Effect in assay [1] was -4.47%; in assay [2] it was 9.46%; in [3] it was 3.29%; in assay [4] it was 4.34%; in the assay on Trypanosoma cruzi, -1.58%; in assay [5] it was 3.48%. Further, the Percent Effect in assay [6] is 4.52%; in the assay filed under Homo sapiens, 2.06%; in [7], 3.23%; in assay [8], 6.49%; in assay [9], -17.3%.
Regarding `CC(C)Cc1ccc(S(=O)(=O)Nc2ccc(=O)n(C)c2)cc1`, the Percent Effect in [1] is -3.52%; in [2], 25.3%; in assay [3], -59.7%; in assay [4], -2.55%; in the assay with Trypanosoma cruzi, 3.31%; in assay [5], 0%. The Percent Effect in assay [6] is 15.5%; in the assay listed under Homo sapiens, 69%; in assay [7], 6.4%; in assay [8] it was 21.5%; in assay [9], -7.97%.
For `CSCC[C@H](NC(=O)Cn1ccc2c(Cl)cccc21)C(=O)O`, the Percent Effect in assay [1] was 0.448%; in [2] it was 12%; in assay [3] it was 2.92%; in assay [4], 2.75%; in the assay on Trypanosoma cruzi, -3.93%; in assay [5], -6.87%. Also, the Percent Effect in assay [6] is 15.2%; in the assay listed under Homo sapiens it was -1.36%; in [7], 3.17%; in assay [8], 7.69%; in [9] it was -6.56%.
For `O=C(NCC1CC1)C1CN(C(=O)c2cccs2)CC12CCOCC2` (stereo unspecified), the Percent Effect in assay [1] is -8.31%; in assay [2] it was 16%; in assay [3], 2.41%; in assay [4], 3.43%; in the assay with Trypanosoma cruzi, 0.579%; in assay [5] it was -52.5%. Also, the Percent Effect in assay [6] was 4.62%; in the assay filed under Homo sapiens, -9.4%; in [7], 5.21%; in [8], -47.5%; in assay [9], -5.08%.
Turning to `Cc1nc(C)n(CC2CCCN(CC(=O)Nc3nncs3)C2)n1` (stereo unspecified), the Percent Effect in [1] was -2.17%; in [2], -2.63%; in [3], 3.08%; in assay [4] it was 5.75%; with Trypanosoma cruzi, -2.26%; in assay [5], -1.15%. Also, the Percent Effect was 4.84% in assay [6]; -3.5% in the assay filed under Homo sapiens; 1.47% in assay [7]; 0% in assay [8]; -0.768% in [9].
Take `CC(Cn1ccnc1)NC(=O)NCCc1ccc2c(c1)OCCO2` (stereo unspecified): the Percent Effect in assay [1] was -3.57%; in assay [2], 18.2%; in [3], -10.2%; in assay [4] it was -0.77%; in the assay on Trypanosoma cruzi, -10.1%; in assay [5], 0.712%. The Percent Effect was 15.7% in assay [6]; 31.7% in the assay listed under Homo sapiens; 4.85% in assay [7]; 2.44% in [8]; -8.39% in assay [9].
